Assay results: the OligoGym collection

target: CMIP; experiment: pooled miR-30 sensor sort-seq; sequence = guide strand; conditions: shRNA
Note: reference of the scale not given here.

Sequence | sensor-assay potency score (higher = more potent)
TTTTTGGTCTTGTAACAGGAGC | -1.29
TCGATGACCACCATGGACCGGG | -0.357
TCTTTCAAGACAACTTCCCAGC | -0.735
TTGGAGGGCAGTGTTAGCCTGG | -0.584
TTGCTGAGAAAGGTCCGCGGGT | -0.793
TTTTTTGGTCTTGTAACAGGAG | -0.0686
TTCGAGGTGAGGATCTTGCTGA | 0.014
TAAACTGCAGAGACTCTTCATG | 0.214
TTGTATTCCAGCATCAAGCACA | -0.524

target: CMPK1; experiment: as above; conditions: shRNA

Sequence | sensor-assay potency score (higher = more potent)
TACAACTTTGTACAAGTTGTAG | -1.32
TTAATAAACACTAAAATGCTCC | -0.407
TACATCTGCCTTCCCATCCATG | -0.919
TTGTTTACCAAACACATTGTGC | -0.615
TATCTCAACTGGTACAATCTTT | -0.621
TATTCTTCTGAGCATTGGCAGC | -1.31
TTTACCAAACACATTGTGCAAG | -0.707
TTAGAAGCATCTATTTTCTTGA | 0.0499
TTAAGTTTTCTCATCTTTCTAC | 0.568
ATAAACACTAAAATGCTCCTAA | 0.491
TCAACTGGTACAATCTTTCCTT | 0.503
